36 compounds from PubChem BioAssay (Tox21) can be followed below.

The structures appear in SMILES notation. Results filed as inconclusive are left out. Unmarked numbers belong to inactive results. The call rests on the fitted dose curve; in most records, active means well fitted cell-killing curve with a large enough effect in the repeat runs; inconclusive means weak or mixed curves, or effect the other way; inactive means no such curve, though single readings can be large or run the other way.
Further: nearly all actives have a fitted effect of over 50% in size.
On the % scale 0 is the no-effect control and ±100 the full control effect.

A short description of the first experiment: qHTS assay to identify small molecule agonists of the vitamin D receptor (VDR) signaling pathway - cell viability counter screen (AID 743224). The conditions noted are these: VDR-bla HEK293T viability, CellTiter-Glo luminescence, 16 h; series mostly up to 62.6 µM; activity change, negative = cytotoxicity: at the top concentration. A digest of the protocol: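 Here cell health was gauged by luminescent ATP detection (CellTiter-Glo, 30 min RT) in VDR-bla cells that had been incubated with test compounds for 16 h at 37C and 5% CO2.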
In general terms: qHTS replaces the single test concentration by a dilution series.
For the compound `Cc1ncc(CSSCc2cnc(C)c(O)c2CO)c(CO)c1O`, the “activity change, negative = cytotoxicity” value is 0.327%.

In the case of `CCCCCCC(CCCCCCCCCCC(=O)OCC(COC(C)=O)OC(C)=O)OC(C)=O` (centres undefined), the “activity change, negative = cytotoxicity” value is -8.51%.

On to `NC(=O)Nc1nc2ccccc2[nH]1`, for which the “activity change, negative = cytotoxicity” value is -0.211%.

As for `Cc1nc(-c2ccc(OCC(C)C)c(C#N)c2)sc1C(=O)O`, the “activity change, negative = cytotoxicity” value is 2.37%.

As to `CC(C)[C@H](N)C(=O)OCCOCn1cnc2c(=O)[nH]c(N)nc21`, the “activity change, negative = cytotoxicity” value was -2.22%.

Take `O=C(O)C(O)[C@H](O)[C@@H](O)[C@H](O)[C@H](O)CO` (some centres undefined): the “activity change, negative = cytotoxicity” value is 19.5% [at 81.1 µM].

Take `CC(O)CN(CCCN(C)C)CCCN(C)C` (centres undefined): the “activity change, negative = cytotoxicity” value is 3.62%.

For the compound `Cc1cc(C)c(NC(=O)CN(CC(=O)O)CC(=O)O)c(C)c1Br`, the “activity change, negative = cytotoxicity” value is 17%.

`CCCC=O`: the “activity change, negative = cytotoxicity” value was 7.85%.

As to `CC(C)(O)C(=O)c1ccc(OCCO)cc1`, the “activity change, negative = cytotoxicity” value was 0.498%.

In the case of `CC(C)(O)c1ccccc1`, the “activity change, negative = cytotoxicity” value was -0.61%.

For the compound `CCc1cc(S(=O)(=O)O)c2cc(C(C)C)cccc1-2`, the “activity change, negative = cytotoxicity” value is 3.76%.

On to `N#CCc1ccccc1[N+](=O)[O-]`, for which the “activity change, negative = cytotoxicity” value was 11.2%.

As for `CCOC(=O)Cn1c(=O)sc2cccc(Cl)c21`, the “activity change, negative = cytotoxicity” value is -1.41%.

Take `O=C(O)c1cccc(C(=O)O)n1`: the “activity change, negative = cytotoxicity” value is 7.43%.

`CCCCCC[C@@H](CCC)C(=O)O`: the “activity change, negative = cytotoxicity” value is 0.0676%.

Regarding `Cc1cc(C)cc(OCC2CNC(=O)O2)c1` (centres undefined), the “activity change, negative = cytotoxicity” value is 7.93%.

Turning to `NC(=O)c1ncn([C@@H]2O[C@H](CO)[C@@H](O)[C@H]2O)c1O`, the “activity change, negative = cytotoxicity” value is -7.81%.

As to `NCCN1CCNC1=O`, the “activity change, negative = cytotoxicity” value is 4.25%.

In the case of `O=C(O)/C=C/c1ccc(Cn2ccnc2)cc1`, the “activity change, negative = cytotoxicity” value is 16.5%.

For the compound `CCC(C)(C)C1CCC(OC)CC1` (centres undefined), the “activity change, negative = cytotoxicity” value was 7.04%.

Take `C=CCSCC1Nc2cc(Cl)c(S(N)(=O)=O)cc2S(=O)(=O)N1` (centres undefined): the “activity change, negative = cytotoxicity” value was 12%.

`C[C@H]1O[C@@H](n2cc(F)c(=O)[nH]c2=O)[C@H](O)[C@@H]1O`: the “activity change, negative = cytotoxicity” value was 13%.

Turning to `Cc1c(F)cc2c(=O)c(C(=O)O)cn3c2c1CCC3C` (centres undefined), the “activity change, negative = cytotoxicity” value was 11%.

For the compound `CCCOCC(C)OCC(C)O` (centres undefined), the “activity change, negative = cytotoxicity” value was 0.779% [at 81.1 µM].

Turning to `C#CC(O)CCCCC` (centres undefined), the “activity change, negative = cytotoxicity” value was -0.674% [at 81.1 µM].

As for `CC(C)N1C(=O)c2ccccc2C1=O`, the “activity change, negative = cytotoxicity” value was 8.5%.

Regarding `O=S(=O)(O)c1ccccc1O`, the “activity change, negative = cytotoxicity” value was 5.51%.

Consider `NS(=O)(=O)c1cc2c(cc1Cl)NC(CSCc1ccccc1)=NS2(=O)=O`, for which the “activity change, negative = cytotoxicity” value was 24.4%.

Consider `CC(=O)c1ccc(C)cc1`, for which the “activity change, negative = cytotoxicity” value is 4.01%.

With `CC(CCO)CCCC(C)(C)O` (centres undefined), the “activity change, negative = cytotoxicity” value was 0.325%.

In the case of `CC1(C)OC(=O)Nc2ccc(Br)cc21`, the “activity change, negative = cytotoxicity” value was 4.5%.

As to `CCCCCCCCN(C)CCCCCCCC`, the “activity change, negative = cytotoxicity” value was -3.95% [at 81.1 µM].

As for `CC(C)COC(=O)c1ccccc1O`, the “activity change, negative = cytotoxicity” value was 8.1%.

In the case of `CCCCC=O`, the “activity change, negative = cytotoxicity” value was 0.017%.

A further experiment is described as follows: qHTS assay to identify small molecule antagonists of the vitamin D receptor (VDR) signaling pathway - cell viability counter screen (AID 743225). The conditions noted are these: VDR-bla HEK293T viability, CellTiter-Glo luminescence, 16 h; series mostly up to 61 µM; viability change, negative = cytotoxic: at the top concentration. A digest of the protocol: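 Viability counter screen run in the same wells as the beta-lactamase reporter assay: HEK 293T VDR-UAS-bla cells, 16 h compound exposure at 37C with 3 nM (final) 1-alpha,25-dihydroxyvitamin D3. CellTiter-Glo luminescence, 30 min, room temperature.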
On to `Cc1ncc(CSSCc2cnc(C)c(O)c2CO)c(CO)c1O`, for which the “viability change, negative = cytotoxic” value is -10.8%.

Turning to `CCCCCCC(CCCCCCCCCCC(=O)OCC(COC(C)=O)OC(C)=O)OC(C)=O` (centres undefined), the “viability change, negative = cytotoxic” value was 2.8%.

`NC(=O)Nc1nc2ccccc2[nH]1`: the “viability change, negative = cytotoxic” value was -9.44%.

As for `Cc1nc(-c2ccc(OCC(C)C)c(C#N)c2)sc1C(=O)O`, the “viability change, negative = cytotoxic” value was 7.41%.

As for `CC(C)[C@H](N)C(=O)OCCOCn1cnc2c(=O)[nH]c(N)nc21`, the “viability change, negative = cytotoxic” value was -6.59%.

With `O=C(O)C(O)[C@H](O)[C@@H](O)[C@H](O)[C@H](O)CO` (some centres undefined), the “viability change, negative = cytotoxic” value is 9.33% [at 78.8 µM].

`CC(O)CN(CCCN(C)C)CCCN(C)C` (centres undefined): the “viability change, negative = cytotoxic” value was -3.03%.

Take `Cc1cc(C)c(NC(=O)CN(CC(=O)O)CC(=O)O)c(C)c1Br`: the “viability change, negative = cytotoxic” value was -0.224%.

`CCCC=O`: the “viability change, negative = cytotoxic” value was 7.93%.

For the compound `CC(C)(O)C(=O)c1ccc(OCCO)cc1`, the “viability change, negative = cytotoxic” value was 12%.

For `CC(C)(O)c1ccccc1`, the “viability change, negative = cytotoxic” value was 0.464%.

Turning to `CCc1cc(S(=O)(=O)O)c2cc(C(C)C)cccc1-2`, the “viability change, negative = cytotoxic” value was 11.5%.

`Cc1onc(-c2ccccc2)c1-c1ccc(S(N)(=O)=O)cc1`: the “viability change, negative = cytotoxic” value was -0.419%.

For the compound `N#CCc1ccccc1[N+](=O)[O-]`, the “viability change, negative = cytotoxic” value was -1.91%.

For the compound `CCOC(=O)Cn1c(=O)sc2cccc(Cl)c21`, the “viability change, negative = cytotoxic” value was 9.43%.

For `O=C(O)c1cccc(C(=O)O)n1`, the “viability change, negative = cytotoxic” value was 5.62%.

With `CCCCCC[C@@H](CCC)C(=O)O`, the “viability change, negative = cytotoxic” value is 0.496%.

Take `Cc1cc(C)cc(OCC2CNC(=O)O2)c1` (centres undefined): the “viability change, negative = cytotoxic” value was -0.876%.

Consider `NC(=O)c1ncn([C@@H]2O[C@H](CO)[C@@H](O)[C@H]2O)c1O`, for which the “viability change, negative = cytotoxic” value is -7%.
